High-throughput results as filed in PubChem.
N-glyco inh: N-linked glycosylation inhibition; D54 ERlucT glycosylation luciferase reporter, 24 h; percent of 100 nM tunicamycin response; reporter increase, % at 12.5 µM; actives 0.23% (n = 360,000);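 active = mean luciferase reporter signal, scaled so untreated is 0 and the glycosylation-blocking control 100, at or above a set limit in every replicate; inconclusive = mean reaches the limit but not every replicate does; inactive = mean below the limit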;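 also: luciferase carries N-glycosylation sites so blocking glycosylation raises the light; 0% = median of neutral control wells and 100% = median of 100 nM tunicamycin wells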
Vif inh: HIV Vif inhibition; inhibition, % at 7.49 µM; actives 0.35% (n = 340,000); HEK293T cells, Vif self-association by quenched fluorescence, imaging, 24 h; in the data active = inhibition above about 50%, passing the limit was not always enough; inconclusive = no clear call, values can overlap the other calls; inactive = below about 31%
Wnt bcat act: activators of Wnt/beta-catenin signaling; Wnt/beta-catenin reporter cell assay, activator, plate reader; activation, % at 9.35 µM; actives 1.2% (n = 300,000); AID 743398; in the data active = activation above about 30%, passing the limit was not always enough; inconclusive = no clear call, values can overlap the other calls;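 also: 0% = neutral control wells and 100% = positive control wells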
PvdQ inh: P. aeruginosa PvdQ acylase inhibition | AID 488965 | actives 0.063% (n = 340,000) | inhibition, % at 10 µM | purified PvdQ acylase, fluorescence plate reader; in the data active = inhibition above about 30%, passing the limit was not always enough; inconclusive = no clear call, values can overlap the other calls;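 also: 0% = vehicle neutral wells and 100% = reference inhibitor wells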
esBAF inh: blocks esBAF chromatin remodeling in mouse ES cells; Bmi1-luciferase knock-in reporter, 24 h; 100% = twice the neutral-well signal; actives 2% (n = 350,000); reporter increase, % at 12.5 µM; in the data active = activation above about 40%; inconclusive = no clear call, values can overlap the other calls;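 also: 0% = median of the plate's neutral control wells and 100% = double that signal; a rise in the Bmi1 reporter signal indicates esBAF inhibition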
MITF TRPM1 HTS: activators of MITF-driven TRPM1 promoter activity in SK-MEL-5 cells; SK-MEL-5 TRPM1-promoter luciferase, 24 h; % of positive control, neutral wells = 0; activation, % at 12.5 µM; actives 0.75% (n = 300,000);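 active = mean activation of at least 80% with every replicate also reaching 80%; inconclusive = mean reaches 80% but some replicate falls short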;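 also: 0% = neutral control wells and 100% = parthenolide positive control wells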
The depositor's hits bear a star; ? = inconclusive; nt = no result given; ! = not confirmed by another sample. Hits are enriched below; roughly 2.9% of the tested compounds scored in any of these assays.

SMILES	N-glyco inh	Vif inh	Wnt bcat act	PvdQ inh	esBAF inh	MITF TRPM1 HTS
COc1ccc(-c2cnc3c(c2)C(=O)N([C@@H](C)CO)C[C@@H](C)[C@@H](CN(C)C(=O)C2CCCCC2)O3)cc1	nt	nt	nt	nt	-4	nt
O=C1c2ccccc2C(=O)N1CCOc1ccccc1Cl	-1	-4	24	11	?	86*
Cc1ccc(C(=O)Nc2cccnc2)cc1Cl	1	-3	7	-13	55*	nt
C[C@@H]1CN([C@H](C)CO)C(=O)c2cc(NC(=O)NC3CCCCC3)ccc2O[C@@H](C)CCCCO[C@@H]1CN(C)S(=O)(=O)c1ccc(F)cc1	nt	nt	nt	nt	-2	nt
Cc1ccc(OCc2nc(C#N)c(NCc3ccco3)o2)cc1	1	4	6	7	-3	nt
Cc1cc(C)nc(NC(=O)c2ccc(Br)s2)n1	1	2	7	7	-1	nt
O=C(COc1ccccc1)NCc1ccccc1	0	-3	-2	-9	8	6
CCOC(=O)c1sc(=NC(=O)c2cccc(Br)c2)n(C)c1C	-1	3	2	-7	71*	73
Nc1c(-c2cccs2)cnc2c(-c3ccc(F)cc3)cnn12	-11	-8	54*	-19	2	71
COc1ccc(C(=O)Nc2cc(C)on2)c(OC)c1	-3	-4	13	12	14	115*
CCOc1ccc(NC(=O)c2ccccc2OC)cc1	0	-8	46*	14	22	12
COC(=O)C(Cc1ccc(OC(=O)c2ccc(C(F)(F)F)cc2)cc1)N1Cc2ccccc2C1=O (stereo not given)	0	22	4	-20	46*	nt
C[C@@H]1CN([C@H](C)CO)C(=O)c2cc(NS(C)(=O)=O)ccc2O[C@@H]1CN(C)S(=O)(=O)c1cn(C)cn1	nt	nt	nt	nt	-1	nt
COc1ccc(Cl)cc1-c1nc(-c2ccc(Br)o2)no1	1	8	6	-16	51*	nt
C/C=C/c1ccc([C@H]2[C@@H](CO)N(C(=O)C3CC3)[C@H]2CN(C)C(=O)C2CC2)cc1	nt	nt	nt	nt	4	nt
CCOC(=O)c1ccc2nc(NC(C)=O)sc2c1	-6	19	46*	-3	47*	42
COc1cccc(-c2ccc3c(c2)[C@@H]2[C@@H](CCN2S(=O)(=O)c2ccccc2OC)[C@@H](CO)N3)c1	nt	nt	nt	nt	0	nt
Clc1ccc(-c2c[nH]c3ccccc23)nn1	2	11	-12	12	27	1
Cc1ccc(Cn2nc(-c3ccccc3)nc2-c2ccccc2)cc1	-2	2	55*	2	36	63
O=C(c1ccc2ccccc2c1)N1CCN(Cc2ccccc2)CC1	-7	-3	9	-13	69*	60
Cn1c(SCC(=O)c2ccccc2)nnc1-c1ccc(O)cc1	1	-3	64*	-8	24	23
O=[N+]([O-])c1cccnc1NCCc1ccccc1	0	-13	3	5	73*	38
CCCOC(=O)c1ccc(NC(=O)C2CCCO2)cc1 (stereo not given)	-1	1	nt	-8	50*	nt
COCCNC(=O)C[C@H]1C[C@@H]2c3cc(NC(=O)CC4CC4)ccc3O[C@@H]2[C@@H](CO)O1	nt	nt	nt	nt	0	nt
CC(=O)c1cccc(Nc2cc(C)nc3ccc(C)cc23)c1	12	-8	2	-10	nt	-10
SMILES	N-glyco inh	Vif inh	Wnt bcat act	PvdQ inh	esBAF inh	MITF TRPM1 HTS
CCCC(=O)Nc1ccc2c(c1)OC[C@@H](C)N(C(=O)C1CCCC1)C[C@@H](C)[C@H](OC)CN(C)C2=O	nt	nt	nt	nt	3	nt
COc1ccc2nc(C)cc(Nc3ccc(N4CCOCC4)cc3)c2c1	49*	27	nt	6	1	5
O=C(Nc1ccc2c(c1)OC1(CCCC1)O2)C1CC1	-2	0	nt	10	42*	37
O=C(O)c1cc2nccc(-c3ccco3)n2n1	1	-6	2	39*	-11	-8
O=C(Nc1ccc(Nc2ccccc2)cc1)c1ccccc1F	4	-5	-1	-10	52*	nt
COCCNC(=O)C[C@H]1C[C@H]2c3cc(NC(=O)c4cccnc4)ccc3O[C@H]2[C@H](CO)O1	nt	nt	nt	nt	5	nt
Cc1ccc2c(C)c(C(=O)N(C)C(C)c3ccon3)oc2c1C (stereo not given)	2	-1	?	-15	51*	109*
CCc1ccc(N2Cc3ccccc3C2)cc1	-7	10	2	7	nt	86*
COc1ccc2c(c1)CC/C(=C\c1ccc(OC)c(Cn3cccn3)c1)C2=O	-3	-31	nt	9	87*	nt
COCC(=O)Nc1ccc2c(c1)C(=O)N(C)[C@H]1CC[C@@H](CC(=O)NCc3ccccc3F)O[C@H]1CO2	nt	nt	nt	nt	-4	nt
